RXFP1 antag – blocks the human relaxin receptor RXFP1 | activity change, negative = inhibition, % at 57.5 µM | Q9HBX9 | 350,000 compounds, 0.59% hits | AID 1259400 | HEK293-RXFP1, relaxin-stimulated cAMP HTRF, 30 min; active compounds read low;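 active = activity change of -60% or lower, but not beyond a set lower limit; inconclusive = change between -60% and -40%, or beyond the set limit; inactive = change above -40%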; note: % is set by controls: 0 for no effect and ±100 for the full control effect
Target sequence (Q9HBX9 whole entry, looked up): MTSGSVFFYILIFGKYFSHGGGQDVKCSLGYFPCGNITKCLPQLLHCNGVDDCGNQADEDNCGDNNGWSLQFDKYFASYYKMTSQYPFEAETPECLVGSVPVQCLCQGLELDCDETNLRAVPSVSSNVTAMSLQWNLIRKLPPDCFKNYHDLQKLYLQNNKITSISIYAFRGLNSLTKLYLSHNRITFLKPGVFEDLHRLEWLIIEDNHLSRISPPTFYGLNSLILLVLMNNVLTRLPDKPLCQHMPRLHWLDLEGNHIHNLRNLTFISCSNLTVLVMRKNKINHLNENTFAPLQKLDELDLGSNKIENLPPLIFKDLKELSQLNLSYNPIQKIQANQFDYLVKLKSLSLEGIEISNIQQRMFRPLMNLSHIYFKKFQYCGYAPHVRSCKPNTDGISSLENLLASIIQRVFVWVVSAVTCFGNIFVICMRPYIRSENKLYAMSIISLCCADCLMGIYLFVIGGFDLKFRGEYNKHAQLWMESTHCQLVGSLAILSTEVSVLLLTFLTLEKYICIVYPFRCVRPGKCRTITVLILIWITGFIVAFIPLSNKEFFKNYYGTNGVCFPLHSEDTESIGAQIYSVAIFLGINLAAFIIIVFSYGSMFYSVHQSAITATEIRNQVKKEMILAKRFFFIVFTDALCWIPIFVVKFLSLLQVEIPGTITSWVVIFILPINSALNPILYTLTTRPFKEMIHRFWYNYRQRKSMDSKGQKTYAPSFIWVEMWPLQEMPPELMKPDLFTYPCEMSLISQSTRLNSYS
PTHR1 agonist – activates the human parathyroid hormone receptor PTHR1; HEK293 GP2 PTHR1 cells, GloSensor cAMP luminescence, 1 h; 410,000 compounds, 0.075% hits; Q03431; Potency, µM (series often up to 115 µM), for inactives: at the highest dose activation, usual class: activators; note: potency is the fitted concentration of half-maximal effect; nearly all actives have a fitted effect of over 55% in size
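HEK-293-derived GP2 cells expressing PTHR1 and a GloSensor cAMP reporter, 3,000/well, plated overnight, given luciferin plus IBMX (each 0.5 mM as added) for 1 h at 37 °C, then compound for 1 h at 37 °C. Luminescence was read after 15 min at room temperature.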
gsp agonist – agonists of gsp mutant (McCune-Albright syndrome) | gsp mutant cells, cAMP HTRF, 30 min | 340,000 compounds, 0.13% hits | AID 624287 | Potency, µM (top dose mostly 76.9 µM), for the others: top-dose activation (cAMP increase), usual class: activators; active = well fitted activation curve with a large enough effect; inconclusive = small, poorly fitted or top-dose-only effect, or another doubt; inactive = no such curve, though single readings can be large or run the other way; cell line not stated here;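 note: phosphodiesterase inhibitor Ro 20-1724 added with compounds to block cAMP breakdown; potency is the fitted concentration of half-maximal effect; nearly all actives have a fitted effect of over 60% in size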
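Cells stably selected in G418 were plated at 2000/well, grown 16-24 hr, then given compounds in DMSO with the PDE inhibitor […] (300 uM solution added) for 30 min at 37C; cAMP was read by HTRF.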
gsp antagonist – gsp mutant antagonism; gsp-mutant cells, cAMP HTRF, 30 min; Potency, µM (highest dose often 76.9 µM), without a hit: top-dose activity change, negative = inhibition, actives largely listed as inhibitors; 340,000 compounds, 0.4% hits; calls by dose curve; cell line not stated here;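 note: intracellular cAMP measured with PDE inhibitor Ro 20-1724 present during compound exposure; potency is the fitted concentration of half-maximal effect; % is set by controls: 0 for no effect and ±100 for the full control effect; nearly all actives have a fitted effect of over 65% in size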
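G418-selected cells were plated in DMEM/10% FBS for 16-24 h at 37C, then treated with compounds plus the PDE inhibitor […] (300 uM solution added) for 30 min at 37C. Intracellular cAMP was measured by HTRF after 30 min lysis at room temperature.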
RXFP1 ag – RXFP1 (human) receptor agonism | HEK293T-RXFP1 cAMP TR-FRET, 30 min; response scale: percent of porcine relaxin response, buffer zero | Potency, µM (top dose mostly 57.5 µM), for inactives: at the highest dose activation, hits mostly activators | 370,000 compounds, 0.3% hits; note: potency is the fitted concentration of half-maximal effect; % is set by controls: 0 for no effect and ±100 for the full control effect; nearly all actives have a fitted effect of over 60% in size
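HEK293 cells stably expressing RXFP1, treated 30 min at 37C with compounds plus PDE4 inhibitor Ro 20174; cAMP measured by HTRF TR-FRET. Normalized to buffer and 29 nM porcine relaxin; EC50 by Hill fit.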
* hit, by the source's call; i = inactive; ? = inconclusive; nt = not tested or not shown; [ ] = another dose, or the depositor's remark. An excerpt weighted towards active compounds, which were near 1% of everything screened. Unless noted, calls come from the whole dose curve; as a rule, active = well fitted curve in the direction sought with a large enough effect; inconclusive = small, poorly fitted or top-dose-only effect, or another doubt; inactive = no such curve, though single readings can be large; an effect the other way counts as inactive or inconclusive.

SMILES | RXFP1 antag | PTHR1 agonist | gsp agonist | gsp antagonist | RXFP1 ag
CCOc1ccc(N(CCCCO)C(=S)NC(=O)c2ccc(C)c(Br)c2)cc1 | -90* | -5% | -30%[15.4 µM] | ? | 0%
CCS(=O)(=O)Nc1ccc(C2=NN(C(=O)c3ccco3)C(c3cccs3)C2)cc1 (centres undefined) | -17 | -13% | 3%[15.4 µM] | ? | 2%
COc1cc(-c2cc3nc4ccccc4n3c(N)c2C#N)cc(OC)c1OC | 39 | -25% | 28µM* | 13% | 0%
Cc1cc(N2C(=O)C(O)=C(C(=O)c3cc4ccccc4o3)C2c2cccc(Br)c2)no1 (centres undefined) | 10 | -28% | 6.3µM* | 2% | 16µM*
CCc1cc(=O)oc2cc(OC(C)=O)cc(OC(C)=O)c12 | 18 | -18%[57.5 µM] | 10µM* | -1% | 26%
COc1cc(Cl)c(C)cc1Nc1ncnc2c1nc1n2CCCC1 | -6 | 13% | nt | nt | 10%
COc1ccc(S(=O)(=O)c2c(Nc3c(C)cccc3C)sc(C(=O)c3ccc(F)cc3)c2N)cc1 | -10 | -1% | nt | nt | 1%
O=C(Nc1cccc(NC(=O)c2ccccc2Cl)c1)c1ccc([N+](=O)[O-])o1 | 30 | i | -20% | 40µM* | -1%
O=S(=O)(Nc1c(S(=O)(=O)c2ccccc2)c2nc3ccccc3nc2n1C1CCCCC1)c1ccccc1 | -72* | -29% | -10% | -9% | 5%
CC[N+](CC)(CC)CCOC(=O)C(C1CCCC1)C1CCCC1 | -11 | nt | nt | nt | nt
COc1ccc(S(=O)(=O)Cc2ccc(C(=O)NC3CCCCCC3)o2)cc1 | -102* | i | 10% | -9% | 2%
Cc1cc(C)c(OCC(=O)N(Cc2cccc(F)c2)Cc2ccco2)c(C)c1 | -102* | -16% | nt | nt | 1%
O=C(N/N=C/c1ccc(F)cc1)c1ccc(Br)cc1 | -11 | -7%[57.5 µM] | 40µM* | 4% | 2%
CN1CCN(S(=O)(=O)c2ccc(NC(=O)Nc3cccc(Cl)c3)cc2)CC1 | 8 | -32%[57.5 µM] | 1% | -9% | -2%
O=C(CSc1nnc(-c2ccco2)c(-c2ccco2)n1)c1ccccc1 | -97* | -9% | 1% | -28% | 27%
Cc1cc(C)cc(NC(=O)CSc2nc3c([nH]c4ccccc43)c(=O)n2-c2ccc(F)cc2)c1 | nt | -53% | nt | nt | -1%
C=CCn1c(SCc2ccccc2C#N)nnc1-c1cc(Br)ccc1O | -11 | 15%[57.5 µM] | -2% | 35µM* | 0%
CC(=O)c1ccc(NC(=O)CSc2nnc(-c3ccco3)c(-c3ccco3)n2)cc1 | -71* | -2% | 20% | -13% | -3%
Cc1cc(C)n(-c2nc(SCCN(C)C)c3c4c(sc3n2)CCCC4)n1 | -61* | -4% | 22% | 8% | 4%
Cn1cc(C(=O)C(=O)NC2CCCCC2)c2ccccc21 | 5 | i | 26% | 50µM* | 6%
CCc1nc(SCc2ccc([N+](=O)[O-])cc2)n[nH]1 | 15 | i | 0% | 8% | 0%
Cc1ccc(CN(Cc2ccco2)C(=O)COc2cc(C)c(Cl)c(C)c2)cc1 | nt | i | nt | nt | 0%
CCN1CCOC(=O)C1CC(=O)Nc1cc(Cl)ccc1OC (centres undefined) | nt | i | nt | nt | 1%
COc1cc(/C=N/NC(=O)c2ccncc2)ccc1OC(=O)c1cccc(Br)c1 | -72* | -21% | -1% | -25% | -2%
CCc1ccc(NC(=O)C(=O)NCCc2sc(-c3ccc(C)cc3)nc2C)cc1 | nt | i | nt | nt | 8%
COc1ccc(NC(=O)C2CCCN(S(=O)(=O)c3ccc4c(c3)CCCC(=O)N4)C2)cc1OC (centres undefined) | nt | -13% | nt | nt | -4%
O=[N+]([O-])c1ccc(-c2nc(Nc3cccc(O)c3)c3ccccc3n2)cc1 | -10 | -33% | ? | 28µM* | 10%
CCN(CC)S(=O)(=O)c1ccc(C(=O)NCc2n[nH]c(=S)n2-c2ccccc2OC)cc1 | -6 | i | 11% | 0% | 2%
Oc1ccc(-c2nc3ccc(Cl)cn3c2Nc2ccc(Cl)cc2)cc1 | -67* | -26% | nt | nt | 7%

High-throughput results from PubChem BioAssay.
